Compound activity deposited in PubChem by The Scripps Research Institute Molecular Screening Center.
Most compounds without a hit are left out; they make up all but 3.5% or so of the library.
FBW7 activator: activators of human E3 ligase FBW7 | 650,000 tested, 0.13% active | AID 1259310 | AlphaScreen FBW7–phospho-cyclin E peptide binding, activator screen | normalized activity (activation), % at 26.1 µM; in the data active = normalized activity above about 1.9%;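 note: purified mutant Fbw7 with reduced substrate affinity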
MITF inh: inhibitors of human MITF; O75030; AlphaScreen MITF homodimerization, bead proximity signal; inhibition, % at 2.6 µM; 650,000 tested, 0.91% active; AID 1259374; in the data active = inhibition above about 50%
TEAD-YAP block: TEAD-YAP interaction inhibition | inhibition, % at 9.12 µM | 640,000 tested, 1.4% active | HEK-TIYL cells, TEAD-Gal4/YAP UAS-luciferase luminescence | AID 1259422; in the data active = inhibition above about 32%
GPR151 activ: activators of human GPR151 | PathHunter beta-arrestin GPR151 cells, luminescence | AID 1508602 | Q8TDV0 | 650,000 tested, 1% active | activation, % at 11.2 µM; in the data active = activation above about 4.9%
Target sequence (Q8TDV0 whole entry, looked up): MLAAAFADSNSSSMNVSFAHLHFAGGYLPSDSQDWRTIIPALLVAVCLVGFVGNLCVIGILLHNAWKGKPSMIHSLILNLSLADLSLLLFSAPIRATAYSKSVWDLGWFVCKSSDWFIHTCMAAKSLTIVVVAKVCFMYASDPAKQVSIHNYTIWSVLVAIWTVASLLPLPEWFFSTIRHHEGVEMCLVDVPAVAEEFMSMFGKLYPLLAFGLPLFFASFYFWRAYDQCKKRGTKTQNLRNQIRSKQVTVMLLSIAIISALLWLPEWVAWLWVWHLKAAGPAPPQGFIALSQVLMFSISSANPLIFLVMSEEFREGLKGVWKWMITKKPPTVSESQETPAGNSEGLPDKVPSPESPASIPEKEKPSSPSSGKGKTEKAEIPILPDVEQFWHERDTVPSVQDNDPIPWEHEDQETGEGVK
Numbers stand for hits; – = inactive.

SMILES	FBW7 activator	MITF inh	TEAD-YAP block	GPR151 activ
CCOC(=O)N1CCc2c(sc(NC(=O)c3cccc(Br)c3)c2C#N)C1	–	–	42	–
CCOC(=O)c1sc(NC(=O)c2c(OC)cccc2OC)c(C#N)c1C	–	–	–	–
C=CCN=c1scc(-c2ccco2)n1/N=C/c1ccc(O)c(O)c1O	–	–	55	–
Cc1ccc(C(=O)Nc2ccccc2)cc1S(=O)(=O)Nc1ccc(Oc2ccccc2)cc1	–	–	–	–
CCOc1cc(/C=C2/C(=O)ON=C2c2ccccc2)ccc1OC	–	67	–	–
COc1ccc(C2C(C#N)=C(N)N(c3ccc(Cl)cc3)C3=C2C(=O)CC(C)(C)C3)cc1 (stereo not drawn)	–	–	–	–
Cc1cc2c(cc1C)n(C1CC(=O)C3OCC1O3)c(=S)n2Cc1ccccc1Cl (stereo not drawn)	–	–	48	–
CC[n+]1ccc(/C=C/c2ccc(OC)cc2OC)cc1	–	–	42	–
N#C/C(=C\c1cccc2ccccc12)C(=O)Nc1ccccc1	–	–	–	–
CCCOC(=O)c1[nH]c2c(c1C)C(=O)CC(c1ccco1)C2 (stereo not drawn)	–	–	56	–
COc1cc(Nc2nc(NCCCN3CCCC3=O)nc3c2ncn3-c2ccsc2)cc(OC)c1OC	–	–	–	–
CN(C)C(=O)CSc1nnc(-c2ccc3c(c2)OCO3)n1C	–	–	–	–
O=[N+]([O-])c1ccc(N/N=C/c2cccc(Br)c2)c([N+](=O)[O-])c1	–	–	–	–
O=C1c2ccc([N+](=O)[O-])cc2C(=O)N1CCCCN1C(=O)c2ccc([N+](=O)[O-])cc2C1=O	–	–	–	–
CC12CC3CC(C)(C1)CC(CNC(=O)COc1ccccc1)(C3)C2	–	–	–	–
CCOc1cc(/C=N/Nc2nc3c(c(=O)n(C)c(=O)n3C)n2Cc2ccccc2)ccc1O	–	–	44	–
COc1ccccc1C1=NOC(C(=O)NCc2cccs2)C1 (stereo not drawn)	–	–	40.9	–
COc1cccc(/C=N/N2C(=O)CSC2=S)c1O	–	77	–	–
COc1ccc(CCNc2nc(-c3ccc(C(N)=O)cc3)nc3c2ncn3C2CCCCC2)cc1	–	–	–	–
CC1CC(C)CN(c2ncnc(N)c2[N+](=O)[O-])C1 (stereo not drawn)	–	–	61.6	–
CCOc1ccc(NC(=O)C(=O)NCC(C)O)cc1 (stereo not drawn)	–	–	–	–
O=C(c1ccccc1)N1C(=O)c2ccccc2C1=O	2.5	–	–	–
Cc1cc(NC(=S)N(Cc2ccc(F)cc2)C2CCCCC2)ccc1Cl	–	–	–	–
O=C(Nc1ccc(Oc2cccnc2)cc1)C1CCN(Cc2ccc(F)cc2)CC1	–	–	–	–
O=C1NC(=S)S/C1=C\c1ccc(-c2cccc(C(=O)O)c2)o1	–	70	–	–
SMILES	FBW7 activator	MITF inh	TEAD-YAP block	GPR151 activ
O=C1CC[C@@H]2CN(Cc3ccccn3)CC[C@@H]2N1Cc1ccc(F)cc1	–	–	–	–
O=C(CSc1nc2ccccc2c(=O)n1CC1CCCO1)NCc1ccco1 (stereo not drawn)	–	–	–	–
CC1(C)C2CCC(C2)C1(C)NC(=O)CN1CCN(c2ccccc2)CC1 (stereo not drawn)	–	–	–	–
O=[N+]([O-])c1ccc(N2N=C(c3ccccc3)CC2c2ccccc2O)cc1 (stereo not drawn)	3.5	–	–	–
O=C(COc1ccc(Cl)cc1)NCCN1CCN(c2ccc(F)cc2)CC1	–	–	–	–
CC(=O)Nc1ccc(Nc2nc(-c3ccc(C(N)=O)cc3)nc3c2ncn3C(C)C)cc1	–	–	–	–
Oc1ccc(-c2cnc3c(Nc4ccc5[nH]ccc5c4)nccn23)cc1	–	–	69	–
CCn1c2ccccc2n2c(=O)n(CC(=O)NC(C)C)nc12	–	–	–	–
N#C/C(=C\c1c[nH]c2ccccc12)C(=O)NC1CCS(=O)(=O)C1 (stereo not drawn)	–	–	–	–
Clc1ccc(Nc2nc(NCc3ccco3)c3ccccc3n2)cc1	–	–	–	–
COc1ccc(N2CCN(C(=O)c3sc4nc5ccc(OC)cc5cc4c3N)CC2)cc1	–	70	–	–
Cc1sc(NC(=O)c2ccco2)c(C(c2cccnc2)N2CCOCC2)c1C (stereo not drawn)	–	–	–	–
CCOc1ccc(C(=O)O/N=C(\N)c2ccccn2)cc1	–	–	91	–
C/C1=C2N=C(/C=C3N=C(/C(C)=C4\NC(C(CC(N)=O)C4(C)CCC(=O)NCC(C)OP(=O)(O)OC4C(CO)OC(n5cnc6cc(C)c(C)cc65)C4O)C4(C)N=C1C(CCC(N)=O)C4(C)CC(N)=O)C(CCC(N)=O)C\3(C)C)C(CCC(N)=O)C/2(C)CC(N)=O (stereo not drawn)	–	–	33	–
O=C(CN1CCCc2ccccc21)N/N=C/c1ccccc1	–	–	–	–
Cc1ccc(NC(=O)CSc2nc3ccsc3c(=O)n2-c2ccc(F)cc2)cc1	–	–	–	–
Cc1[nH]ncc1-c1ccc2nc(NC(=O)C3COc4ccc(F)cc4C3)sc2c1 (stereo not drawn)	–	–	57.1	–
Cc1ccc(C)c(N2CCN(C(=O)C(C)n3nc(C)n4c(cc5occc54)c3=O)CC2)c1 (stereo not drawn)	–	–	–	–
COc1ccc(-c2nc(Nc3ccc(NC(C)=O)cc3)c3ncn(C(C)C)c3n2)cn1	–	–	35	–
COc1ccc2c(c1)CC(C(=O)Nc1ccc(-c3cn[nH]c3)cc1OCCN)CO2 (stereo not drawn)	–	–	38	–
C=CCn1c(Cl)c(C=O)s/c1=N\S(=O)(=O)c1cccs1	–	–	59.6	–
CCOC(=O)c1cc2cccc(NS(=O)(=O)c3ccc(C)cc3)c2[nH]1	–	–	39	–
Cc1cc(N)c2c(C)nn(-c3ccccc3)c2n1	–	–	–	–
Cc1c(C(=O)Nc2ccc3oc(-c4ccncc4)nc3c2)oc2ccccc12	–	–	–	–
COc1cccc(/C=N\N=c2\sc3ccccc3n2C)c1OC	–	–	–	–
SMILES	FBW7 activator	MITF inh	TEAD-YAP block	GPR151 activ
COc1ccc2nc(C)cc(Nc3ccc(O)cc3)c2c1	–	–	34	–
COC(=O)c1ccc(C)c(NS(=O)(=O)c2ccc(Br)cc2)c1	–	–	45	–
c1ccc(Oc2ccccc2-c2cnc3ccc(NCc4ccncc4)nn23)cc1	–	–	–	–
COc1cccc(/C=C2/SC(N3CCCC3)=NC2=O)c1OC	–	–	33	–
O=C(/C=C/c1ccccc1Cl)NC(=S)NNC(=O)c1cccs1	–	–	–	–
CC(C)n1cnc2c(NCc3nc4ccccc4[nH]3)nc(-c3csc4ccccc34)nc21	–	–	–	–
CN(Cc1cc(Cl)c2cccnc2c1O)C1CCCCC1	–	–	82.8	–
O=C(COc1ccc2ccccc2c1)N/N=C/c1cccc2cccnc12	–	–	–	–
Cc1ccn2cc(-c3ccccc3Cl)nc2c1	–	–	71	–
O=c1c(=NNc2nn[nH]n2)c(=O)c2ccccc12	–	–	97.7	–
CCCCCCn1nc(C(=O)Nc2cc(C(N)=O)cc(C(N)=O)c2)c2ccccc2c1=O	2.1	–	–	–
C=C(C)c1cccc(C(C)(C)NC(=O)Nc2ccc(C(C)=O)cc2)c1	–	–	–	–
O=C1NC2(O)CC(C3COC2O3)C1[N+](=O)[O-] (stereo not drawn)	–	–	–	–
C=CCn1c(Cl)c(/C=N/NC(=O)OCC)s/c1=N\S(=O)(=O)c1cccs1	–	–	45.2	–
Cc1ccn2cc(-c3ccc(NC(=O)CCc4ccccc4)cc3)nc2n1	–	–	–	–
